# High-throughput results from PubChem BioAssay.
# Cycloheximide cs – affects cycloheximide protein synthesis inhibition readout, counter-screen; cell reporter, cycloheximide protein synthesis inhibition counterscreen; 12% of 300,000 active; max response, %; in the data active = max response mostly above about 13%, no sharp cut-off; inactive = mostly below about 14%; note: read at 38.3 µM for the half of the compounds with a filed dose; 0% is about no effect
# Shiga toxin inh – Shiga toxin inhibition; Vero cells, Shiga toxin protein synthesis inhibition reporter; inhibition, % at 38.7 µM; 9.2% of 290,000 active; in the data active = inhibition mostly above about 28%, no sharp cut-off; inactive = mostly below about 43%; note: 0% is about no effect
# HCV inhibitor – HCV inhibition; 3.4% of 340,000 active; Potency, µM (top dose mostly 41.8 µM), without a hit: at the top dose activity change, negative = inhibition, hits mostly inhibitors; Huh7.5.1 HCVcc-Cre infection, luciferase reporter, 44 h; active = well fitted inhibition curve with a large enough effect; inconclusive = small, poorly fitted or top-dose-only effect, or another doubt; inactive = no such curve, though single readings can be large or run the other way; note: potency is the fitted concentration of half-maximal effect; % is set by controls: 0 for no effect and ±100 for the full control effect
#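 Cells (1,000/well) were plated 4 h before compound, then infected with HCVcc-Cre virus (~0.5 moi). After 44 h further culture, infection was read as luciferase luminescence following a 15 min substrate incubation at room temperature.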
# MARV entry inh – blocks Marburg virus binding to or entry into cells | Marburg virus pseudotyped entry inhibition, cell reporter | Potency, µM (doses to about 37.8 µM), inactives show top-dose activity change, negative = inhibition, hits mostly inhibitors | 1.8% of 300,000 active | AID 540276; calls by dose curve; tested in HEK293 cells; note: potency is the fitted concentration of half-maximal effect; % is set by controls: 0 for no effect and ±100 for the full control effect
# FMDV antiviral – foot and mouth disease virus antiviral activity | Potency, µM (highest dose often 57.9 µM), for the others: at the highest dose activity change, negative = inhibition, hits mostly inhibitors | AID 1159524 | FMDV antiviral cell-based qHTS | 1.2% of 410,000 active; calls by dose curve; tested in HEK293T cells; note: read-out not given here; potency is the fitted concentration of half-maximal effect; % is set by controls: 0 for no effect and ±100 for the full control effect; nearly all actives have a fitted effect of over 45% in size
# LASV entry inh – blocks Lassa virus binding to or entry into cells. Lassa virus pseudotype entry inhibition, cell reporter. Potency, µM (series often up to 37.9 µM), for the others: at the highest dose activity change, negative = inhibition, hits mostly inhibitors. 1.2% of 300,000 active. AID 540256; calls by dose curve; tested in HEK293 cells; note: potency is the fitted concentration of half-maximal effect; % is set by controls: 0 for no effect and ±100 for the full control effect; nearly all actives have a fitted effect of over 50% in size
# The depositor's hits bear a star; ? = inconclusive; . = not tested or not shown; + = active, no number; [ ] = remark or other dose. The list is not random: actives were taken first. Their share in the collection is about 13%.
SMILES,Cycloheximide cs,Shiga toxin inh,HCV inhibitor,MARV entry inh,FMDV antiviral,LASV entry inh
O=S(=O)(c1cccc(-c2nnc(SCc3ccc(Cl)cc3)o2)c1)N1CCCCC1,-2,-25,?,?,0%,-21%
c1csc(-c2nc3nc4ccccc4nc3n2Cc2ccc3c(c2)OCO3)c1,12*,33*,-22%,?,14%,?
O=C(Nc1cccc2nsnc12)c1cccnc1,-2,-9,33%,?,-25%,-4%
N#CCC(=O)NN=C1CCCCCCCCCCC1,6,9,23%,-2%,-18%,?
CCC(C(=O)OC)(C(=O)OC)c1ccc([N+](=O)[O-])cc1,0,-6,-6%,-6%[46.1 µM],-17%,-4%[46.1 µM]
CCC(=C(c1ccc(OC)cc1)c1ccc(OC)cc1)c1cn(CC(O)CN2CCN(C)CC2)c2ccccc12 (configuration not stated),-6,-27,11µM*,?,-21%,-18%
CCOC(=O)c1[nH]c(C)c(C(=O)OC)c1C,13*,28,6%,?,15%,?
CCOC(=O)c1[nH]c(C)c(C)c1C,-3,20,15%,-5%,-16%,-8%
CCc1nn(CC(=O)N2CCN(CC)CC2)c(=O)c2cc3sccc3n12,-4,-9,-10%,.,?,.
CCc1ccc(NC(=O)c2ccccc2NC(=O)C2CCCO2)cc1 (configuration not stated),65*,51,.,?,9%,53%[14.3 µM]
O=C(c1cc(-c2ccc(Cl)cc2)on1)N1CCCC1,37*,90*,5%,?,-15%,?
COc1ccc(/C=N/Nc2nc(Nc3ccccc3)nc(N3CCCC3)n2)cc1[N+](=O)[O-],-1,-17,?,?,-17%,2%[46.1 µM]
CCC(=O)N/N=C(\C)CC(=O)Nc1cc(Cl)ccc1C,-1,-4,27%,?,-16%,17%
CCC(C)(C)C1CCC(=NNC(=O)c2ccoc2C)CC1 (configuration not stated),56*,69*,11%,?,-7%,-1%
COc1cccc(NC(=O)COC(=O)c2ccccc2F)c1,8,9,13%,2%,7%,-3%
COCCCN(C(=O)c1ccc(N2CCCC2=O)cc1)c1c(N)n(Cc2ccccc2)c(=O)[nH]c1=O,.,.,-10%,12%,0%,-8%
Clc1ccc(-n2ncc3c(N4CCCCCC4)ncnc32)cc1,21*,33,-5%,.,?,.
Cc1cccc(-c2nc3ccccc3c(=O)[nH]2)c1,23*,73*,-4%,.,14%,.
CC(=O)N/C(=N/c1nc(C)cc(C)n1)Nc1cccc(C)c1,1,-3,-26%,14%,-13%,-3%
Cc1ccc(NC(=O)c2nnn(CC(=O)Nc3ccc4c(c3)OCO4)c2N)cc1C,21*,23,5%,.,3%,.
COc1ccc(OC)c(NC(=O)CCN2CCCCCC2)c1,-1,-5,-9%,-15%,71%,-10%
NC(=O)c1ccc(NC(=O)c2ccccc2S(=O)(=O)c2ccccc2[N+](=O)[O-])cc1,-8,3,?,1%,-25%,10%
CC(c1ccccc1)c1nnc(NC(=O)Nc2ccccc2F)s1 (configuration not stated),45*,72*,-7%,.,36%,.
CCOC(=O)C1=CN(Cc2cccc(F)c2)S(=O)(=O)NC1CCc1ccccc1 (configuration not stated),.,.,?,.,-13%,.
CS(=O)(=O)NC1c2cccc3cccc(c23)C1N1CCOCC1 (configuration not stated),-3,-16,1%,17%,.,-4%
SMILES,Cycloheximide cs,Shiga toxin inh,HCV inhibitor,MARV entry inh,FMDV antiviral,LASV entry inh
O=C(c1cc([N+](=O)[O-])ccc1N1CCOCC1)N1CCN(c2ccccc2)CC1,-4,-3,.,.,.,.
CN(C)/N=C/c1ccc(/C=N/NC(N)=S)o1,-1,-4,5%,?,33%,0%[46.1 µM]
Cc1nc(NC(=O)/C=C/c2ccccc2)sc1C(=O)Nc1ccccc1,-1,-1,-16%,-16%,-15%,-3%
O=C(COC(=O)c1ccc2[nH]c3c(c2c1)CCCC3)Nc1ccccc1Cl,-1,3,?,-11%[46.1 µM],-22%,-16%
NC(=S)NN=C1c2cc(OCCN3CCOCC3)ccc2-c2ccc(OCCN3CCOCC3)cc21,0,-13,4µM*,?,18µM*,?
Cc1ccc(C)c(NC(=O)c2cnn3ccccc23)c1,14*,66,9%,.,28%,.
O=C(CCN1C(=O)C2CC=C(Cl)CC2C1=O)NCc1ccccc1 (configuration not stated),1,-1,3%,12%,-10%,-11%
C#CCOCCOCCOCCNc1nc(N2CCN(C(=O)[C@H]([C@@H](C)CC)n3cc([C@@H](N)Cc4ccc(O)cc4)nn3)CC2)nc(N2CCN(C(=O)[C@H](CCCCN)n3cc([C@@H](N)CC(C)C)nn3)CC2)n1,35*,-13,.,.,.,.
O=C(Nc1nc2ccccc2s1)Nc1ccc([N+](=O)[O-])cc1Cl,-2,-3,.,.,.,.
CC1(C)Cc2c(cnn2-c2cccc(F)c2)C(NC(=O)CCc2cnccn2)C1 (configuration not stated),41*,19,-2%,.,19%,.
CCOc1ccccc1N(CC(=O)Nc1ccc(S(=O)(=O)N2CCCC2)cc1)S(C)(=O)=O,-3,24,17%,.,4%,.
CCOc1ccc(C(=O)Nc2cccc(C(=O)O)c2)cc1Cl,38*,59*,12%,?,8.9µM*,?
Cc1nc(Nc2nc(CSc3nc4ccccc4[nH]3)cc(=O)[nH]2)nc2ccccc12,-5,-16,?,13µM*,?,?
Cc1cccc(NC(=O)c2cc(S(=O)(=O)N3CCCCC3)c[nH]2)c1C,-2,-5,-18%,.,-17%,-1%[46.1 µM]
COc1ccc(-c2nc3n(n2)C(c2ccc(OC)c(OC)c2)C(C(=O)Nc2cccnc2)=C(C)N3)cc1 (configuration not stated),.,.,.,.,-13%,-14%[46.1 µM]
Cc1ccc(-n2ncc3c(N4CCCCCC4)ncnc32)cc1Cl,.,.,.,.,63µM*,15%[46.1 µM]
Cc1ccc2c(CC(=O)Nc3ccccc3C(F)(F)F)coc2c1C,.,.,.,11%[46.1 µM],-10%,-6%[46.1 µM]
Brc1ccc(C2=N[C@@H](Cc3ccccc3)CO2)cc1,57*,+,.,.,.,.
COC(=O)C1=C(C)N(c2ccc(Cl)cc2)/C(=C/c2ccc(O)cc2)C1=O,-1,-2,?,?,25µM*,-20%
O=C(CN1C(=O)c2ccccc2C1=O)Nc1cccc([N+](=O)[O-])c1,-4,-10,-1%,9%[46.1 µM],-21%,-2%
Cc1c(Cl)cccc1NC(=O)CCC(=O)N/N=C/c1ccc[nH]1,1,12,1µM*,3.2µM*,0%,?
Cc1ccc(S(=O)(=O)N(C)c2cc(S(=O)(=O)N3CCOCC3)c(C)cc2C)cc1,-2,-4,-26%,6%[46.1 µM],-18%,.
O=C(Nc1ccccc1C(=O)N/N=C/c1ccccc1)c1ccco1,27*,87*,-3%,?,-25%,-20%
CCC(=O)NC(c1ccc(Cl)cc1Cl)c1ccc2cccnc2c1O (configuration not stated),11,.,2.5µM*,11µM*,-6%,?
CCOc1ccc(C(=O)Nc2cccc(-c3nc4cccnc4o3)c2)cc1Cl,-4,-6,11µM*,8%,8%,26µM*
O=c1cc(-c2ccc(O)cc2)oc2cc(O[C@H]3OC(CO)C(O)C(O)C3O)cc(O)c12 (some centres not stated),.,.,.,.,49%,.
ClC(=C\c1ccccc1)/C=N/N1CCN(c2ccccn2)CC1,33*,53*,17%,-8%,12%,-29%
